Measured values published in PubChem BioAssay AID686978 (National Center for Advancing Translational Sciences (NCATS), 2013).
The campaign covered roughly 420,000 compounds. About 64,000 (15%) were called active. Not shown: some 27% with an inconclusive outcome. Only a sample is shown. Unmarked numbers belong to inactive results. Calls follow the shape of the dose curve; as a rule, active = well fitted inhibition curve with a large enough effect; inconclusive = small, poorly fitted or top-dose-only effect; inactive = flat fitted curve, though single readings scatter.

assay: qHTS for Inhibitors of human tyrosyl-DNA phosphodiesterase 1 (TDP1): qHTS in cells in absence of CPT; conditions: DT40 Tdp1-/- hTDP1 cells, no CPT, ATP luminescence, 48 h; activity change, negative = growth inhibition: at 46.2 µM (top of the series); also: nearly all actives have a fitted effect of over 55% in size
Procedure, shortened: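 Chicken DT40 Tdp1-/- cells complemented with human TDP1, screened without camptothecin (DMSO vehicle only), 400 cells/well. Compounds pin-transferred, cells incubated at 37 °C for at least 48 hr. Growth read as ATP-dependent luminescence (CellTiter-Glo, 30 min at RT).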
% is scaled to controls: 0 for no effect and ±100 for the full control effect; potency is read from the fitted curve at half-maximal effect.

With `CCCOc1ccc(/C(O)=C2/C(=O)C(=O)N(CCN(C)C)C2c2ccc(OC)c(OC)c2)cc1` (stereo not given) as the molecule, how does the “activity change, negative = growth inhibition” value read?
Its value is -12.4%.

With `Cc1cc2c(cc3c(SCc4nc(-c5ccccc5)oc4C)nnc(C)n32)o1` as the molecule, how does the Potency read?
The Potency was 16.4 µM (active).

With `COC(=O)[C@]1(S(=O)(=O)c2ccccc2)C[C@@H]2ON=C(c3ccc(OC)cc3)[C@@H]2C1` as the molecule, how does the “activity change, negative = growth inhibition” value read?
The value was -18.7%.

With `Cc1ccc2c(c1)N(C(=O)CCC(=O)NCc1cccnc1)CCO2` as the molecule, how does the “activity change, negative = growth inhibition” value read?
Its value is -4.05%.

With `CCOC(=O)c1c(N)nn(C(=O)c2ccccc2)c1-c1ccccc1` as the molecule, how does the “activity change, negative = growth inhibition” value read?
The value was 8.93%.

For `CCOc1ccc(C(=O)NCC(=O)N2CCCCCCC2)cc1OCC`, which “activity change, negative = growth inhibition” value is on record?
Its value is 0.068%.

With `COc1cc(/C=C2/SC(=S)N(Cc3ccccc3)C2=O)cc(OC)c1O` as the molecule, how does the “activity change, negative = growth inhibition” value read?
The value was -27.9%.

For `Cc1cc2c(cc1C)N(C(=O)CN1C(=O)c3ccccc3C1=O)C(C)(C)c1ssc(=S)c1-2`, which Potency is on record?
Its Potency is 25.9 µM (active).

For `CC(NCCc1ccc(S(N)(=O)=O)cc1)C(=O)NCc1ccccc1` (stereo not given), which “activity change, negative = growth inhibition” value is on record?
Its value is 13.9%.

Which “activity change, negative = growth inhibition” value does the source give for `COc1ccc(N2CCN(CCNC(=O)CCN3C(=O)COc4ccccc43)CC2)cc1` here?
The value was -12.1%.

With `COc1ccccc1NC(=O)CSc1nnc(Cc2cccn2C)n1-c1ccc(F)cc1` as the molecule, how does the “activity change, negative = growth inhibition” value read?
Its value is -12.2%.

For `CCCC(=O)Nc1c(O)c2ccccc2[nH]c1=O`, which “activity change, negative = growth inhibition” value is on record?
Its value is -2.3%.

For `Cc1cc(/C=N/n2cnnc2)c(C)n1-c1cccc(C(=O)O)c1`, which “activity change, negative = growth inhibition” value is on record?
The value was -0.81%.

Which “activity change, negative = growth inhibition” value does the source give for `O=C(CSc1ncccn1)NCCc1ccccc1` here?
Its value is -8.9%.

For `COc1ccc(C(=O)NCc2cn3ccccc3n2)cc1`, which “activity change, negative = growth inhibition” value is on record?
Its value is 3.12%.

For `CCc1ccc(-c2nnn(Cc3nn[nH]n3)n2)cc1`, which “activity change, negative = growth inhibition” value is on record?
The value was -0.357%.

For `O=C(NC1CC1)C1CCCN(C(=O)NC2CCCCC2)C1` (stereo not given), which “activity change, negative = growth inhibition” value is on record?
Its value is 11.4%.

Which “activity change, negative = growth inhibition” value does the source give for `COC(=O)c1ccc(/C=N/NC(=O)C(=O)N2CCCCCC2)cc1` here?
Its value is -15.6%.

Which “activity change, negative = growth inhibition” value does the source give for `Cc1ccc(C)c(-n2c(SCC(=O)O)nc3sc4c(c3c2=O)CCCC4)c1` here?
The value was -16.6%.

For `COc1ccc(CCNC(=O)C(=O)NCC2OCCN2S(=O)(=O)c2ccc(OC)c(C)c2)cc1` (stereo not given), which Potency is on record?
Its Potency is 18.4 µM (active).

Which “activity change, negative = growth inhibition” value does the source give for `COc1ccccc1NC(=O)C1=C(C)NC2=C(C(=O)CCC2)C1c1ccc(C)o1` (stereo not given) here?
Its value is -2.13%.

With `CCOC(=O)C1CCN(c2csc3ccc(C)cc3c2=O)CC1` as the molecule, how does the “activity change, negative = growth inhibition” value read?
The value was -8.13%.

For `Cc1ccc(C(=O)N/C(=C\c2cn(C)c3ccccc23)C(=O)N2CCN(C)CC2)cc1`, which “activity change, negative = growth inhibition” value is on record?
The value was 11.5%.

Which Potency does the source give for `O=C(NC1CC(=O)N(c2ccc(Cl)cc2)C1)C1CCCC1` (stereo not given) here?
The Potency was “inactive”.

For `FC(F)(F)Oc1ccc(-c2cn3cccnc3n2)cc1`, which “activity change, negative = growth inhibition” value is on record?
The value was -19%.

Which “activity change, negative = growth inhibition” value does the source give for `COc1ccc(Cl)cc1S(=O)(=O)N1CCC(O)(c2ccc(Cl)cc2)CC1` here?
Its value is -23.4%.

With `Cc1ccc(C)c(Cn2c(CCCNC(=O)C3CCCCC3)nc3ccccc32)c1` as the molecule, how does the Potency read?
The Potency was 16.4 µM (active).

Which “activity change, negative = growth inhibition” value does the source give for `O=c1cnc2cnc(Nc3ccccc3)nc2n1Cc1ccc(F)cc1` here?
The value was -27.5%.

With `CN(CC(=O)NC1CCCCC1)S(=O)(=O)c1ccc(Br)s1` as the molecule, how does the “activity change, negative = growth inhibition” value read?
Its value is -32.5%.

With `CCOC(=O)N1CCN(CC(=O)Nc2cc(C)nn2-c2nc3ccccc3s2)CC1` as the molecule, how does the Potency read?
Its Potency is 23.1 µM (active).

Which “activity change, negative = growth inhibition” value does the source give for `CC(C)(C)c1cc(=O)n2c(nc3ccccc32)[nH]1` here?
The value was -13.8%.

Which “activity change, negative = growth inhibition” value does the source give for `CN(CC(=O)N1CCN(c2ccccc2)CC1)S(=O)(=O)c1cccs1` here?
Its value is -22.1%.

Which “activity change, negative = growth inhibition” value does the source give for `O=C(CNC(=O)[C@@H]1Cc2ccccc2CN1)NC1CCCCC1` here?
Its value is -17.6%.

For `C=CC(COCc1ccccc1)N(Cc1ccccc1)S(=O)(=O)c1ccccc1Br` (stereo not given), which Potency is on record?
The Potency was 16.4 µM (active).

Which Potency does the source give for `Cc1cccc(OCCCC(=O)Nc2ccc(S(=O)(=O)N3CCCC3)cc2)c1` here?
Its Potency is 18.4 µM (active).

With `O=C(Cc1ccccc1)N1N=C(c2ccncc2)CC1(O)C(F)(F)F` (stereo not given) as the molecule, how does the “activity change, negative = growth inhibition” value read?
The value was -21.2%.

Which “activity change, negative = growth inhibition” value does the source give for `Cc1ccc(C(=O)NNC(=O)OC(C)(C)C)c(Cl)c1` here?
The value was -5.16%.

For `CN(CC(=O)NC1CCCC1)S(=O)(=O)c1cnc[nH]1`, which “activity change, negative = growth inhibition” value is on record?
Its value is 11.5%.

Which “activity change, negative = growth inhibition” value does the source give for `O=C(Nc1ccccc1F)C1C2C=CC3(O2)C1C(=O)N(c1cccnc1)C3C(=O)NC1CCCCC1` (stereo not given) here?
The value was -2.74%.

Which Potency does the source give for `O=C(OCC(=O)N1CCc2ccccc21)c1ccc([N+](=O)[O-])cc1` here?
Its Potency is 29.1 µM (active).

With `O=C(c1ccccc1-c1ccccc1)N1CCOCC1` as the molecule, how does the “activity change, negative = growth inhibition” value read?
Its value is -4.8%.

With `Cc1ccc(OCC(=O)NC(C)c2ccccc2)c([N+](=O)[O-])n1` (stereo not given) as the molecule, how does the “activity change, negative = growth inhibition” value read?
Its value is -5.01%.

With `CC[C@]1(C(=O)OC)[C@H]2C(=O)N(C)C(=O)[C@H]2[C@H]2CN(C)C(=NCc3ccccc3)N21` as the molecule, how does the “activity change, negative = growth inhibition” value read?
Its value is -2.94%.

For `CCOc1ccc(S(=O)(=O)Nc2nccs2)cc1`, which “activity change, negative = growth inhibition” value is on record?
Its value is -9.33%.

For `CCNc1nc(N)nc(-c2cc(Cl)ccc2OC)n1`, which “activity change, negative = growth inhibition” value is on record?
Its value is -7.89%.

Which “activity change, negative = growth inhibition” value does the source give for `O=C(CCCn1c(=O)c2sccc2n(CC(=O)NCC2CCCO2)c1=O)NCc1ccco1` (stereo not given) here?
Its value is -2.99%.

Which “activity change, negative = growth inhibition” value does the source give for `C/C(=N/NC(=O)CN1CCN(S(=O)(=O)c2ccc(Br)cc2)CC1)c1ccncc1` here?
Its value is -17.6%.

For `S=c1[nH]nc(-c2ccc(Cl)cc2)n1CC1CCCO1` (stereo not given), which “activity change, negative = growth inhibition” value is on record?
Its value is -20.9%.

For `Cn1cc(S(=O)(=O)N2CCN(c3ccc(F)cc3)CC2)c(=O)n(C)c1=O`, which “activity change, negative = growth inhibition” value is on record?
The value was -26.6%.

For `COC(=O)C1(C)NC(c2ccc(F)cc2)C2C(=O)N(c3ccccc3)C(=O)C21` (stereo not given), which “activity change, negative = growth inhibition” value is on record?
Its value is 17.9%.
